According to PubChem BioAssay AID911 (National Center for Advancing Translational Sciences (NCATS), 2007):
Some of the results follow. Entries that show only a call come without a potency. Results filed as inconclusive are left out. Activity calls are given as the source filed them. The call rests on the fitted dose curve.

Target: Microtubule-associated protein tau (Homo sapiens) (UniProt P10636)
Assay: Tau ThS binding assay
Details: recombinant tau filaments, Thioflavin S fluorescence displacement
Source text: NIH Molecular Libraries Screening Centers Network [MLSCN] NIH Chemical Genomics Center [NCGC] MLSCN Grant: 1 X01 MH079825-01 Assay Provider: Jeffrey A. Kuret, Ohio State University NCGC Assay Overview: This assay is a confirmation study for the qHTS Assay for Tau Filament Binding (PubChem AID 596). Tau monomers form filaments in vitro in the presence of arachidonic acid. The dye Thioflavine S (ThS) binds to tau filaments and upon binding, increases in fluorescence several fold. Small molecules that displace ThS binding or prevent filament binding are identified by a reduction in ThS fluorescence.
NCGC Assay Protocol Summary The assay was performed in 96-well round bottom opaque plates (VWR, West Chester, PA) in 100 uL final volume. Recombinant His6-htau40 was diluted to 5 uM in assembly buffer (10 mM HEPES, pH 7.4, 100 mM NaCl, 5 mM dithiothreitol) containing 50 uM arachidonic acid inducer. ThS probe was then added to a final concentration of 10 uM with test compounds assayed at nine 3-fold dilutions beginning at 10 uM final concentration. Each compound was tested at least twice in separate assays. Controls without protein or without compound were included on each plate. […] Fluorescence (ex = 440 nm; em = 485 nm) was measured after brief shaking (10 s) in a FlexStation plate reader (Molecular Devices, Sunnyvale, CA) operated at sensitivity 10, automatic PMT. […]

Sequence of Microtubule-associated protein tau (Homo sapiens) (P10636 whole entry, looked up): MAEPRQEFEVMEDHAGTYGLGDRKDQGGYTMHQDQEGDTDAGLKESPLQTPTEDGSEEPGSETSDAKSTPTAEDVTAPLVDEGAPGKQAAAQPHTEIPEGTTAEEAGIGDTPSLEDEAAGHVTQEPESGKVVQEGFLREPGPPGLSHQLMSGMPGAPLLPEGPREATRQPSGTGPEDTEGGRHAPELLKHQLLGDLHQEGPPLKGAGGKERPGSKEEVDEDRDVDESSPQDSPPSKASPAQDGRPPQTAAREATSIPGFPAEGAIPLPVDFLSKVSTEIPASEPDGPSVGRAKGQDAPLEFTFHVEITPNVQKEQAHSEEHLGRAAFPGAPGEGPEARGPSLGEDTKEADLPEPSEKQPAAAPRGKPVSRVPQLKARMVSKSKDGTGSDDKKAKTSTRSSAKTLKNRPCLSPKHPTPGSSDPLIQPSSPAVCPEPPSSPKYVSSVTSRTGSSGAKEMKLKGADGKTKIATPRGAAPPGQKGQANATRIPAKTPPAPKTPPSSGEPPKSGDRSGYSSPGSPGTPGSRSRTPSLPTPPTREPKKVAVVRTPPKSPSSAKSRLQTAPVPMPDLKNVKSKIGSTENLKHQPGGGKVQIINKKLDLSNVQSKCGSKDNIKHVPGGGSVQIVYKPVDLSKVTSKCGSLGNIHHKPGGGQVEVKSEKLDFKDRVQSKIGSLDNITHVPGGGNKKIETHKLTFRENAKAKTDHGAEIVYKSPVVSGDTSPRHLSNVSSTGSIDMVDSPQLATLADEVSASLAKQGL

Compound	Potency	outcome
Oc1ccc(O)c2c(O)cccc12	4.97 µM (active)	
O=C(CCCCn1c(=O)[nH]c2ccccc2c1=O)NCc1ccc2c(c1)OCO2		inactive
